Experimental data published in the OligoGym collection.

Biological target: ENO2
Assay: pooled miR-30 sensor sort-seq; sequence = guide strand
Conditions: shRNA
Further: reference of the scale not given here.

Sequence | sensor-assay potency score (higher = more potent)
TGATGTATCGGGAAGGATCAGT | -0.0535
TTGATGACTCCCTTGAGTGTAT | -0.705
TTGGATGGCTTCAGTGACCGAG | 0.159
TTGGCTGTGAACTTGGACCAGG | -0.413
TCTAACACCTCAGCACACCAAC | -0.842
TAGTCCCTGACAAAGTCCTGGT | -0.652
TTCAGTGACCGAGCCGATCTGG | -0.433
TTGAGTGTATGGTAGACCTCTG | -0.0986
TTTGCCTAAGTAACGCTGTTTG | -1.32
ATTGGTGGCATCCTTGCCGTAT | -0.654
TACATTGGCTGTGAACTTGGAC | 0.428
TTGTCCTTGATGACTCCCTTGA | -0.328
TATGGTAGACCTCTGCACCTAG | 0.499
TTGGATTTGTTCTCAGTCCCAT | 0.271
TAGAGATCCACCTCCACTGTGG | 0.0832
TTTCTCTTGCTCCACCACAGAG | -1.22
TATTTGTCCTTGATGACTCCCT | 0.308
TAGACCTCTGCACCTAGTCGCA | -1.03
TTTGTCTCCATCCCTCAGCTCC | -0.755
TATAGAGATCCACCTCCACTGT | -0.931
TTCCTCAATTCTCATGAGCTGG | -0.892
TTCTCTTGCTCCACCACAGAGA | -1.02
TTGAGCAGCAGACAGTTGCAGG | -0.936
TTTTGGGTTGGTCACTGTCAGG | -1.77

Biological target: ENPP7
Assay: as above
Conditions: shRNA

Sequence | sensor-assay potency score (higher = more potent)
TTCTTGTAGACGTGGAGCTTGG | -0.97
TTTAGGGAGCAGCATCCCGTTT | -1.36
TTGTAGTTGTGTGCGATGCCTT | -0.915
TTGTAGACGTGGAGCTTGGGGT | -0.738
TCGCTCTCCACTCCGTCTCATT | -1.59
TTGTCCACGGTCGTCATGCCGT | -1.22
TACATGTTGTGAACCACCCCGT | -0.259
TAGGGCAGCTTCACCTTGCTGG | -0.078
TAGTCCAGGAGCTCAAACTCGA | -0.814
TTCATGTCCATGTCCTTGTTGT | -0.0468
TTGAACTGGACGTTAATTCTCC | -0.264
TTGCGCGCGATGCTCTCCCGGA | -1.29

Biological target: ENTHD1
Assay: as above
Conditions: shRNA

Sequence | sensor-assay potency score (higher = more potent)
TATACTTCTTCTCTGAAGCAGA | -0.435
TTACAATCTCCTTCACTCGGTC | 0.0777
TAGAAGACAACTGTTGATGGGA | 0.377
